aSyn UTR act = Activators via SNCA 5'UTR binding, MLPCN; alpha-synuclein 5'UTR reporter, activators screen; 300,000 compounds, 7.1% hits; activity score, % (tested at 7.5 µM), hits read low; in the data active = activity score below about -60%
* marks the source's active call; other numbers are inactive results. These entries were drawn from the full list.

SMILES | aSyn UTR act
Cc1ccc(O)c(N=Cc2sc3ccccc3c2Cl)c1 | -90*
Cn1c(=O)n(C)c2cc(S(=O)(=O)Nc3cc(Cl)ccc3O)ccc21 | -72*
COc1ccccc1-c1cc(C(=O)NC(C)C)no1 | -265*
CCOc1ccc(N=C/C=C/c2ccccc2)c(O)c1 | -67*
O=C(Nc1ccc(N2CCCCC2)cc1)c1ccc(F)cc1 | -80*
Cc1cc(N2CCOCC2)n2ncc(-c3ccccc3Cl)c2n1 | -160*
CN1CCC(=NNC(=O)C(=O)Nc2ccc(F)cc2)CC1 | -92*
CCOC(=O)C1=C(C)NC2=C(C(=O)c3ccccc32)C1c1ccc([N+](=O)[O-])o1 (stereo not given) | -63*
S=c1nc(NCCc2ccccc2Cl)c2ccccc2[nH]1 | -114*
CS(=O)(=O)Nc1ccc(C2=NN(S(C)(=O)=O)C(c3ccc4c(c3)OCO4)C2)cc1 (stereo not given) | -207*
c1ccn2cc(-c3ccc4c(c3)OCCO4)nc2c1 | 98
COc1cc(/C=C2/CCC/C(=C\c3cc(O)c(OC)c(Cl)c3)C2=O)cc(Cl)c1O | -143*
O=C(O)c1cccc(COc2ccc(CO)cc2Cl)c1 | 105
O=C(Cc1cccs1)NCc1ccc2c(c1)OCO2 | -65*
CC(=O)c1ccc(N/N=C2/CCCNC2=O)cc1 | -74*
COc1cc(-c2noc(C)c2/C=C/c2ccc(N)cc2)cc(OC)c1OC | 104
Cc1ccccc1C(=O)/C(C#N)=N/Nc1c(C)n(C)n(-c2ccccc2)c1=O | 79
S=C(c1ccc(-c2ccc(Cl)c(Cl)c2)o1)N1CCOCC1 | -155*
O=C(Cn1ncc(Cl)c(Cl)c1=O)N1CCN(Cc2ccccc2)CC1 | -71*
CCOC(=O)C(=Cc1ccc(-c2ccsc2C(=O)OC)o1)C(=O)OCC | -88*
CC(=O)c1ccc(Nc2ccc(-c3ccccc3C)nn2)cc1 | -148*
COc1cccc2cc(C(=O)OC3CCN(C)CC3)c(=O)oc12 | -88*
Cc1ccc2nc(-c3ccc(NC(=S)NC4CC(C)(C)NC(C)(C)C4)cc3)sc2c1 | 121
COCC(=O)Nc1ccc(OCc2ccccc2)cc1 | -79*
C(=C\c1ccccc1)/C=N/Nc1nc2ccccc2[nH]1 | -275*
SMILES | aSyn UTR act
COc1ccc2oc(=O)c(C(=O)Nc3ccccc3C)cc2c1 | -199*
N#Cc1c(NC(=O)c2ccncc2)sc2c1CCC2 | -66*
CS(=O)c1ccccc1-c1nc(-c2cccc(Cl)c2)no1 (stereo not given) | -144*
Cn1c(CNc2ccc(F)cc2)nc2ccccc21 | -123*
O=C(N/N=C/c1ccc([N+](=O)[O-])cc1)c1cccs1 | -118*
Cc1ccc(-c2cc(-c3cccs3)[nH]n2)c(O)c1 | -128*
CN(c1ccccc1)c1nc2ccsc2c(=O)s1 | -124*
COc1ccc(-c2csc(NC(=O)c3ccoc3C)n2)cc1 | -124*
O=C(c1cnn2cccnc12)N1CCN(c2ccccc2)CC1 | -64*
COc1ccccc1N1CCN(/N=C/c2ccc([N+](=O)[O-])cc2)CC1 | -159*
COc1ccc(NC(=O)C(=O)c2cn(CC(=O)N3CCCC3)c3ccccc23)c(OC)c1 | -86*
CCOC(=O)/C(C#N)=C/c1ccc(-c2ccsc2C(=O)OC)o1 | -117*
O=C(Nc1ccc(N2CCOCC2)nc1)c1cccs1 | -104*
S=C(NCCc1ccccc1)NN=C1CCCCCC1 | -159*
O=C(Cc1ccccc1)c1nc2ccccc2s1 | -216*
CN(C(=O)c1cccnc1)c1nnc(-c2ccccn2)s1 | -98*
CC(=O)c1cccc(OCc2cc(C(=O)N(C)Cc3ccc(C)o3)no2)c1 | -68*
O=C(CSc1nc2ccccc2s1)c1ccc(O)cc1O | -66*
CN1C2CCC1/C(=C\c1ccccc1)C(=O)/C2=C\c1ccccc1 | -185*
CNC(=S)N/N=C/c1ccc(C(C)C)cc1 | -161*
CCOc1ccc(N(CC(=O)Nc2ccccc2C)S(=O)(=O)c2c(C)noc2C)cc1 | 59
CNc1oc(/C=C/c2ccccc2)nc1C#N | -275*
Cc1cnc(Nc2nc3ccccc3o2)nc1C(=O)Nc1cccc(C(F)(F)F)c1 | -67*
NC(=S)Nc1cccc2cc3ccccc3cc12 | -101*
Clc1cccc(Oc2cnc3ccccc3n2)c1 | -66*
SMILES | aSyn UTR act
Cc1ccc2nc3c(nc2c1)-c1ccccc1C3=O | -65*
CCN(CC)c1ccc(C(=O)n2cnc3ccccc32)cc1 | -128*
CCOc1cccc(C(=O)NC2CCCCC2)c1 | -67*
COc1ccccc1-c1nnc(NC(C)=O)s1 | -91*
CCS(=O)(=O)N1Cc2ccccc2CC1C(=O)Nc1nccs1 (stereo not given) | -167*
CCCCOC(=O)Nc1ccc(C(C)C)cc1 | -276*
Cc1ccc(COc2ccc(C)nc2[N+](=O)[O-])cc1 | -118*
CCc1ccc(NC(=O)c2cc(CC(C)C)on2)cc1 | -120*
CC(C)NC1=C(Cl)C(=O)c2ccccc2C1=O | -91*
COc1ccc(CNS(=O)(=O)c2cc3c(cc2C)N(C)CCO3)cc1 | -65*
CNC[C@@H](CC1CCCCC1)NC[C@H](CC(C)C)NCCc1cccc(C(F)(F)F)c1 | 122
CCOc1ccc(/C=C2\CCC(C3CCCC3)C2=O)cc1 (stereo not given) | -229*
CC(C)c1ccc2c(c1)C1Cc3ccccc3C1N2 (stereo not given) | -196*
Cc1ccc(C2/C(=C(\O)c3cnn(-c4ccccc4)c3C)C(=O)C(=O)N2CCN(C)C)o1 (stereo not given) | -92*
O=C(CSc1nnc(NC(=O)c2ccccc2F)s1)NCc1ccco1 | -80*
COc1ccc(NC(=O)c2oc3ccccc3c2NC(=O)c2ccc3c(c2)OCO3)cc1 | -68*
Cc1ccc(NC(=O)c2ccc3c(c2)NC(=O)CS3)nc1 | -93*
Cc1cc(NC(=O)CSc2nc3c(C)cccc3cc2C#N)no1 | -209*
N/C(=N\OC(=O)c1ccc(Cl)cc1)c1ccccn1 | 63
COc1ccc(C2CC2C(=O)c2ccccn2)cc1 (stereo not given) | -73*
O=C(Nc1ccc(Br)cc1)c1ccco1 | -154*
CCc1cc2c(=O)c(-c3ccc4c(c3)OCCO4)coc2c(CN2CCCCC2C)c1O (stereo not given) | -65*
COc1ccc2nc(Nc3ccc4c(c3)OCO4)sc2c1 | -160*
O=C1NC(c2ccc(Br)cc2)=N/C1=C/c1ccco1 | -149*
Cc1cc(N)ccc1N=Nc1c(C)n(C)n(-c2ccccc2)c1=O | -73*
SMILES | aSyn UTR act
O=C(Nc1ccc(-c2nc3ncccc3o2)cc1)c1ccc([N+](=O)[O-])o1 | 100
CN(C(=O)c1cc2c(=O)n3ccccc3nc2n1C)C1CCCCC1 | -90*
COc1ccc(/C=C/C(=O)c2c(O)cc(C)oc2=O)c(OC)c1 | -230*
CCC(=O)Nc1cccc(-n2nnnc2SCC(=O)c2ccc(C)c(C)c2)c1 | -84*
O=[N+]([O-])c1cccc(-c2ccc(SCc3ccccn3)nn2)c1 | -97*
Cc1ccc2[nH]c(C(=O)N/N=C/c3ccc([N+](=O)[O-])cc3)c(C)c2c1 | -63*
CCCCc1ccc(-c2nc(NC(=O)C3C4CCC(O4)C3C(=O)O)sc2C)cc1 (stereo not given) | -128*
Cc1ccc2oc(-c3ccc(C)c(NC(=O)Cc4cccs4)c3)nc2c1 | -142*
CCOC(=O)c1sc(Nc2ccccc2Cl)nc1C | -184*
COCC(=O)Nc1nc(-c2ccc([N+](=O)[O-])cc2)cs1 | -70*
CCOC(=O)N/N=C1\CCc2ccccc21 | -102*
Fc1cccc(CSc2nnc3c(n2)[nH]c2ccccc23)c1 | -142*
CCN(CCn1cccn1)C(=O)c1cc(COc2ccccc2SC)on1 | -90*
C=CCn1c(=O)c2ccccc2n2c(Sc3nnnn3-c3ccccc3)nnc12 | -74*
C/C(=N\NC(=O)c1ccc(NS(=O)(=O)c2cccs2)cc1)c1ccccn1 | 71
O=[N+]([O-])c1ccccc1CSc1nnc2ccccn12 | -121*
O=C(c1ccco1)N1CCN(c2ncnc3c2cnn3-c2ccccc2)CC1 | -94*

Screening data from PubChem BioAssay.
